The source made the active and inactive calls.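 Rule for the calls: active = GFP response vs DMSO above 150% with enough events counted; inconclusive = fewer than 70 events counted for a yeast strain; inactive = the rest.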
Assay: yeast MEP2-GFP fusion level changes, TOR pathway – flow cytometry, third cherry pick, S. cerevisiae, confirmation (AID 504321);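 note: median per-cell GFP fluorescence by flow cytometry across all yeast cells; ratio of sample to DMSO median GFP so 100% equals the DMSO level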
Conditions: S. cerevisiae MEP2-GFP strain, 3 h, at 10 µM, stronger effect = higher value

| SMILES | GFP response vs DMSO |
| --- | --- |
| NC(=O)c1ccnc2c(O)cccc12 | 108% (inactive) |
| COc1ccc(N/C(C)=C/C(=O)c2ccccc2)cc1 | 103% (inactive) |
| O=C(O)CCCCCNc1ncnc2ccc(Br)cc12 | 101% (inactive) |
| O=C1c2ccccc2C(=O)c2c1cccc2N(CCO)CCO | 108% (inactive) |
| O=C(Nc1ccc(-c2nc3ccccc3o2)cc1)c1cccnc1 | 103% (inactive) |
| CNc1nc(N)c([N+](=O)[O-])c(Nc2cccc(Cl)c2)n1 | 170% (active) |
| COc1ccccc1-c1cc(C(F)(F)F)nc(S(=O)(=O)CCCC(=O)O)n1 | 110% (inactive) |
| Cc1ccc(Nc2nc(N)[nH]c(=O)c2N=O)cc1 | 108% (inactive) |
| C/C(=N\NC(=O)c1ccccc1)c1ccccc1F | 116% (inactive) |
| COc1ccccc1Nc1nc(NCC(C)C)nc(N)c1[N+](=O)[O-] | 114% (inactive) |
| COc1ccc(Nc2nc(NN)nc(C)c2[N+](=O)[O-])cc1 | 101% (inactive) |
| C/C(=N\NC(=O)c1cccc2ccccc12)c1cccnc1 | 108% (inactive) |
| COc1cccc(N/C=C/C(=O)c2ccc(Cl)cc2)c1 | 114% (inactive) |
| C=CCNc1nc(N)c([N+](=O)[O-])c(Nc2cccc(Cl)c2)n1 | 108% (inactive) |
| COc1cccc(NC(=O)CC(C)=O)c1 | 108% (inactive) |
| CCc1sc(C(=O)Nc2nc(-c3ccccn3)cs2)cc1C | 114% (inactive) |
| CC1=CN2C(=N)/C(=C/c3ccc([N+](=O)[O-])o3)C(=O)N=C2S1 | 5270% (active) |
| CC(=O)Nc1ccc(-c2nc3ccccc3o2)cc1 | 110% (inactive) |
| CC1=CN2C(=N)/C(=C/c3ccc(C)o3)C(=O)N=C2S1 | 105% (inactive) |
| CCN(CC)C(=O)Oc1ccnc2cc(Cl)ccc12 | 110% (inactive) |

| SMILES | GFP response vs DMSO |
| --- | --- |
| CSc1nc(S(C)(=O)=O)nc2[nH]c(=O)[nH]c12 | 110% (inactive) |
| COC(=O)c1cc(=O)c2cccc(OC)c2[nH]1 | 110% (inactive) |
| Cc1ccc(-c2cc(C(F)F)nc(S(C)(=O)=O)n2)cc1 | 121% (inactive) |
| C[n+]1cccc2cccc([O-])c21 | 116% (inactive) |
| COc1cccc2c(=O)c(C(=O)O)c[nH]c12 | 116% (inactive) |
| Cn1cccc1C(=O)Nc1nc(-c2ccccn2)cs1 | 101% (inactive) |
| Oc1c(Cl)cc(Cl)c2cccnc12 | 181% (active) |
| C/C(=C\C(=O)c1ccccc1)Nc1ccc(O)cc1 | 105% (inactive) |
| Cc1cc(C)c(NC(=O)CC(=O)c2ccccc2)c(Cl)c1 | 105% (inactive) |
| Nc1ncnc(Nc2cc(Cl)cc(Cl)c2)c1[N+](=O)[O-] | 108% (inactive) |
| C=CCNc1ncnc2ccc(Br)cc12 | 110% (inactive) |
| COc1ccc(N/C=C/C(=O)c2ccc(Cl)cc2)cc1 | 116% (inactive) |
| CC(=O)Nc1ccc(-c2nc3cc(Cl)ccc3o2)cc1 | 108% (inactive) |
| COc1cccc2c(O)cc(=O)n(C)c12 | 108% (inactive) |
| O=C(Nc1ccccc1)ON=C1c2ccccc2-c2ccccc21 | 99% (inactive) |
| COc1cccc(N/C=C/C(=O)c2ccc(C)cc2)c1 | 112% (inactive) |
| CC(=O)Nn1cnc2c(c1=O)C1(CCCC1)Cc1ccccc1-2 | 105% (inactive) |
| Cc1nc2c(O)cccc2cc1CO | 103% (inactive) |
| CN(C)CCCNc1cc(O)c2ncccc2c1 | 118% (inactive) |
